Tau FP inhib: blocks human tau fibril formation measured by polarization | AID 1468 | Potency, µM (top dose mostly 57.7 µM), actives largely listed as inhibitors | 280,000 compounds, 0.39% hits | P10636 | K18 P301L tau heparin fibrillization, Alexa594 FP, 6 h; also: nearly all actives have a fitted effect of over 55% in size
Target sequence (P10636 561-689 P618L limits assumed): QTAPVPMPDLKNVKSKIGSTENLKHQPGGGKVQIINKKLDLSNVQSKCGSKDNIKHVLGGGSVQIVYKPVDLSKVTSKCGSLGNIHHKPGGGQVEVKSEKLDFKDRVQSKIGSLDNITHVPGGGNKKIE
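K18 P301L tau (15 uM unlabeled/0.24 uM Alexa 594-labeled, final) + compound + heparin 20 uM final; 100 mM NaOAc pH 7; 6 hr 37 C; ThT 30 uM final added, 1 hr RT; FP ex 555/em 632 nm.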
Tau fluor counter: counter-screen for tau fibril formation inhibitors | tau K18 P301L Alexa594 fluorescence, heparin fibrillization | Potency, µM (series often up to 57.7 µM) | 280,000 compounds, 0.93% hits | AID 1463; also: nearly all actives have a fitted effect of over 55% in size
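Human K18 P301L tau (15 uM unlabeled plus 0.24 uM Alexa 594-labeled, final) in 100 mM sodium acetate pH 7 was mixed with compound and 20 uM heparin and incubated 6 hr at 37 C.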
TRb SRC2 PPI: disrupts binding of human TR beta to SRC2 | Potency, µM (series often up to 106 µM), hits mostly inhibitors | P10828 | TRbeta-SRC2 peptide binding, fluorescence polarization; receptor liganded with 1 µM T3 | 280,000 compounds, 0.065% hits; also: nearly all actives have a fitted effect of over 50% in size
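Human TRb LBD (0.6 uM) plus Texas Red-labeled SRC2 peptide (20 nM), 1uM T3, 5% DMSO, 5 hr at ambient temperature. Decreased polarization (555/632 nm) flags inhibition; data normalized to free and bound peptide controls.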
TexasRed fluor: alters Texas Red total fluorescence, flagging assay interference | TRb/SRC2 Texas Red total fluorescence interference | Potency, µM (series often up to 106 µM) | 280,000 compounds, 0.29% hits | AID 1479; active = well fitted curve in either direction with a large enough effect; inconclusive = small, poorly fitted or top-dose-only effect
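Human TRb ligand-binding domain at 0.6 uM with 20 nM Texas Red SRC2 peptide in Tris buffer containing 1 uM T3 and 5% DMSO, incubated with compound 5 h at ambient temperature. Total fluorescence (555/632 nm) calculated as parallel + 2 × perpendicular.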
Tau fibril ThT: inhibitors of human tau fibril formation, thioflavin T binding; P10636; recombinant tau K18 P301L (four-repeat tau fragment), heparin-induced fibrillization, ThT fluorescence; Potency, µM (highest dose often 57.4 µM), actives largely listed as inhibitors; 270,000 compounds, 2.1% hits; AID 1460; also: nearly all actives have a fitted effect of over 55% in size
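K18 P301L tau (15 uM + 0.24 uM Alexa 594-tagged), heparin 20 uM, NaOAc pH 7, 6 h 37 C; ThT 30 uM, 1 h RT, ex 450/em 510 nm.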
Hits are given with their value; i = inactive; ? = inconclusive; nt = no result shown; [ ] = another dose, or the depositor's remark. In the library only some 3.1% were active in any assay of this set; here they are far more common. Unless noted, calls follow the shape of the dose curve; as a rule, active = well fitted curve in the direction sought with a large enough effect; inconclusive = small, poorly fitted or top-dose-only effect, or another doubt; inactive = no such curve, though single readings can be large; an effect the other way counts as inactive or inconclusive.

SMILES	Tau FP inhib	Tau fluor counter	TRb SRC2 PPI	TexasRed fluor	Tau fibril ThT
CC[C@H]1C(c2cccc(C)c2)=NN(c2ccccc2)[C@@H]1CO	?	32µM[quencher]	i	i	?
CCOc1ccc(CNC(=O)c2ccccc2NC(=O)c2nsc3ccccc23)cc1	?	i	i	i	i
CC(=O)Nc1ccc(Nc2ccc3cc(S(=O)(=O)N4CCCCC4)ccc3n2)cc1	i	14µM[quencher]	i	i	?
O=C(Oc1ccc(NC2=C(Cl)C(=O)c3ccccc3C2=O)cc1)c1ccc([N+](=O)[O-])cc1	?	2.8µM[quencher]	i	i	3.2µM
Cc1n[nH]c(C)c1Sc1ccccc1N=Cc1cc(Cl)cc([N+](=O)[O-])c1O	i	i	i	i	10µM
CN(C)c1ccc(NC(=S)c2ccccn2)cc1	i	?	i	i	3.55µM
Cc1ccc(OCc2nc(-c3ccc(C(=O)N4CCN(c5cc(Cl)ccc5C)CC4)cc3)oc2C)cc1	i	i	i	i	i
Cn1c(=O)c2c(nc(N/N=C/c3ccc(OC(=O)c4ccco4)cc3)n2Cc2ccccc2Cl)n(C)c1=O	i	7.9µM[quencher]	i	i	?
Nc1c(S(=O)(=O)c2ccccc2)c2nc3ccccc3nc2n1/N=C/c1ccco1	i	?	?	i	28µM
Cc1cccc(-c2nc(Nc3ccc(N4CCOCC4)cc3)c3ccccc3n2)c1	?	11µM[quencher]	i	i	?
COCCN=C1NN=C(c2ccc(NC(C)=O)cc2)CS1	?	i	i	i	28µM
CCOC(=O)CCc1c(C)c2cc3c(c(C)c2oc1=O)OCN(CCc1ccccc1OC)C3	i	i	i	?	?
COc1ccc(C(=O)c2sc3nc(-c4ccccc4)ccc3c2N)cc1	i	10µM[quencher]	i	i	?
CCCCN(CCCC)CCCNC(=O)c1cc(-c2ccc(Cl)s2)nc2ccccc12	i	?	i	0.79µM[quencher]	i
CCCC(=O)Nc1ccc(C(=O)N/N=C/c2ccc([N+](=O)[O-])o2)cc1	i	i	i	?	8.9µM
CC1CCC(NC(=O)c2ccc(CS(=O)(=O)c3ccc(Cl)cc3)o2)CC1 (stereo unspecified)	i	i	i	i	i
COC(=O)C1=C(C(=O)OC)C(c2ccc(OC)c(OC)c2)c2sc(=O)[nH]c2S1 (stereo unspecified)	i	i	i	i	?
O=C(O)C1(C(=O)Nc2ccc(Cl)cc2Cl)CC1	nt	nt	i	i	nt
CCOC(=O)c1ccc(Cl)c(NC(=O)c2ccc(-c3ccccc3)cc2)c1	i	i	i	i	i
CC(=O)N1CCN(c2ccc(NC(=S)NC(=O)COc3ccc(C(C)(C)C)cc3)cc2)CC1	i	i	i	i	4µM
COc1cccc(C2C3=C(N=c4s/c(=C\c5ccc(O)cc5)c(=O)n42)c2ccccc2CC3)c1OC (stereo unspecified)	i	?	i	i	?
CC(=O)OC1CCC(C(C)(C)C)CC1 (stereo unspecified)	nt	nt	i	i	nt
CC(=O)NC(c1ccccc1)c1cc([N+](=O)[O-])c2cccnc2c1O (stereo unspecified)	?	i	i	i	10µM
COc1ccc(OC/C(O)=C(\C#N)c2nc3ccccc3[nH]2)cc1	i	i	i	i	i
COc1ccc2[nH]c(C)c(CCN(Cc3cccs3)C(=S)Nc3ccc(F)cc3)c2c1	i	7.94µM[quencher]	i	i	?
SMILES	Tau FP inhib	Tau fluor counter	TRb SRC2 PPI	TexasRed fluor	Tau fibril ThT
C/C(=N\Nc1cccc([N+](=O)[O-])c1)c1cc2ccccc2o1	i	?	i	i	?
CN(C)CCNc1oc(-c2ccc(COc3ccc(Cl)cc3)o2)nc1C#N	?	?	i	i	i
CCOc1ccc(-c2cc(C(=O)Oc3ccc(C#N)cc3)no2)cc1	i	i	i	i	?
O=C(CSc1cn(CC(=O)N2CCCC2)c2ccccc12)Nc1ccccc1C(F)(F)F	i	i	i	i	i
C[n+]1c(/C=C/c2ccc3c(c2)OCO3)ccc2ccccc21	i	i	i	i	?
CCCC(=O)Nc1nnc(SCc2cc(=O)c3ccc(C)cc3[nH]2)s1	i	i	i	i	i
NC(=O)c1cc(N)ccc1N1CCCCC1	i	i	i	i	i
O=C(OC1Cc2c(O)cc(O)cc2OC1c1cc(O)c(O)c(O)c1-c1c(C2Oc3cc(O)cc(O)c3CC2OC(=O)c2cc(O)c(O)c(O)c2)cc(O)c(O)c1O)c1cc(O)c(O)c(O)c1 (stereo unspecified)	?	14µM[quencher]	i	i	25µM
